Mtb hypoxia rep = reduces hypoxia-regulated biosensor signal in M. tuberculosis. fluorescence inhibition, % (test concentration not listed). hit rate 0.1% among 300,000. AID 1159583. M. tuberculosis hypoxia-regulated fluorescent reporter, fluorescence; in the data active = fluorescence inhibition mostly above about 23%, no sharp cut-off; inactive = mostly below about 17%
RecA splice inh = blocks M. tuberculosis RecA intein splicing; cell-free RecA intein splicing, fluorescence; inhibition, % (test concentration not listed); hit rate 0.75% among 290,000; P9WHJ3; AID 2221; in the data active = inhibition above about 30%;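 also: 0% = vehicle wells and 100% = reference inhibitor control wells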
Target sequence (P9WHJ3 whole entry, looked up, canonical isoform): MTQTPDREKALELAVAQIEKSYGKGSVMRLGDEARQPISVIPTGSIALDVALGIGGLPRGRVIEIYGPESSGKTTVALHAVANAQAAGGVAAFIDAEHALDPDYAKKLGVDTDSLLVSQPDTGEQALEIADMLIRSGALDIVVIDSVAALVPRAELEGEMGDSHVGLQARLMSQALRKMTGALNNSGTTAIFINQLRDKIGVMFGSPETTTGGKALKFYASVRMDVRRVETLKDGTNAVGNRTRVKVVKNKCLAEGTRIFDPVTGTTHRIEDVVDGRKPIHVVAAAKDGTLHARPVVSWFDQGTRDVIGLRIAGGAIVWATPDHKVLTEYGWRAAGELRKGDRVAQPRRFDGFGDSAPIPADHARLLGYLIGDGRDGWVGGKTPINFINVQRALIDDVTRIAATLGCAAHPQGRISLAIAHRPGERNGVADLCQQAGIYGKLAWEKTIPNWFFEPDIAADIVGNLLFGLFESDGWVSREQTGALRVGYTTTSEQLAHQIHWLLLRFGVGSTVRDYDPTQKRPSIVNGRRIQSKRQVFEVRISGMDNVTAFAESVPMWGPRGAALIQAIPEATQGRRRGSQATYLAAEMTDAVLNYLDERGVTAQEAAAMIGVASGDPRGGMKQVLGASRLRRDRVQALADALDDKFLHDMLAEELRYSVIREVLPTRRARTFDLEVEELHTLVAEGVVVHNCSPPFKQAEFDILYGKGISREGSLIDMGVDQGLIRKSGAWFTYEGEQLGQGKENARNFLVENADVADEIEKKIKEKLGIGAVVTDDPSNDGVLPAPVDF
Rv3671c inh = inhibitors of M. tuberculosis serine protease Rv3671c | hit rate 0.048% among 320,000 | AID 2606 | inhibition, % at 5.96 µM | P9WHR9; in the data active = inhibition above about 38%;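 also: extracellular domain of Rv3671c used as enzyme; 0% = enzyme with DMSO and 100% = no enzyme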
Mtb bLac sens = beta-lactam sensitization of Mtb H37Rv. hit rate 0.27% among 330,000. inhibition, % at 25 µM. M. tuberculosis H37Rv growth with meropenem, percent inhibition. AID 434955; call rule not given here;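 also: growth measured after seven days incubation then overnight dye step; 0% = bacteria only wells and 100% = bacteria with antibiotic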
FadD28 FP inh = blocks FadD28 binding to the bisubstrate probe; hit rate 0.22% among 360,000; inhibition, % at 12.5 µM; fluorescence polarization; in the data active = inhibition above about 8.5%, passing the limit was not always enough
UGM FP inh = inhibitors of M. tuberculosis UDP-galactopyranose mutase; hit rate 0.06% among 320,000; inhibition, % at 10 µM; P9WIQ1; purified UGM, fluorescence polarization probe displacement; in the data active = inhibition above about 10%, passing the limit was not always enough
Active calls of the source: *; i = inactive; ? = inconclusive; . = no result given; ! = not active in a repeat. Rows were chosen to be rich in hits. Some 0.92% of all compounds tested hit in one or more screens of this group.

SMILES	Mtb hypoxia rep	RecA splice inh	Rv3671c inh	Mtb bLac sens	FadD28 FP inh	UGM FP inh
N#Cc1c(SCC(=O)Nc2nc3ccccc3s2)sc2c(O)cc(=O)[nH]c12	-1	.	-33	-3	12*	6
O=C1C2=C(NC(=S)NC2c2ccc(Cl)cc2)NC(c2ccc(Cl)cc2)N1c1ccc(Cl)cc1 (stereo not drawn)	0	37*	0	-1	-5	0
N#CCCNN=C(Cc1nc2ccccc2[nH]1)c1ccccc1	-4	.	.	.	.	.
CC(=O)NC1N=C(C)N(c2ccccc2)C1=O (stereo not drawn)	.	52*	-4	0	-2	0
Nc1ccc(C(=O)O)c(O)c1	.	1	6	98	16*!	-3
COc1cc(O)ccc1/C=N/NC(=O)c1ccc([N+](=O)[O-])cc1	.	-3	6	-1	-2	2
CSC(=NC(C)c1ccccc1)NS(=O)(=O)c1cccs1 (stereo not drawn)	2	3	7	4	-2	-1
O=C(CCl)Nc1ccc(N2CCCCCC2)cc1	15	48*	6	97	-1	-2
CC(C)NC(=S)N=Nc1c(O)[nH]c2ccc([N+](=O)[O-])cc12	.	-3	13	1	-1	0
Cc1ccc(S(=O)(=O)N2CCC(C(=O)NCc3ccccc3CN3CCCC3)CC2)cc1C	1	.	4	-2	-1	-2
O=C(CSc1ncnc2c1nnn2Cc1ccccc1)NC1CCCC1	5	13	-1	-7	0	-1
Cc1ccc(S(=O)(=O)N2CCN(C(=O)n3ccnc3)CC2)cc1	-7	.	-7	-5	1	5
CCC(=O)c1ccc(OCC(=O)Nc2cccc(S(=O)(=O)N3CCCCCC3)c2)cc1	5	.	.	.	13*	.
N#C/C(=C/C1=C(N2CCOCC2)C(=C/c2ccccc2)/CC1)C(=O)Nc1ccccc1F	11	.	.	.	9.9*	.
CC1CCN(S(=O)(=O)c2ccc(NC(=O)c3ccncc3)cc2)CC1	5	0	-8	-3	-6	-2
N#CC=C1NC(=O)c2ccccc2S1	1	.	.	.	.	.
CCc1c(C(=O)NNC(=S)Nc2ccc(S(=O)(=O)Nc3ncccn3)cc2)csc1C	-2	-1	2	-5	9.6*	3
O=C(O)c1ccc(NC2=C/C(=N/S(=O)(=O)c3cccs3)c3ccccc3C2=O)cc1	.	.	.	.	6	.
O=C(CSc1ncnc2c1nnn2Cc1ccccc1F)N1CCN(c2ccccc2)CC1	3	43*	.	.	-3	.
CCC(=Nc1ccccc1O)C1=C(O)CC(c2ccccc2)CC1=O (stereo not drawn)	70*	3	-13	98	0	-2
COc1ccc(CC(N)c2csc(NC(=O)c3cc(C(C)(C)C)nn3Cc3ccccc3)n2)cc1 (stereo not drawn)	.	.	.	.	-8	.
O=C1CC(c2ccc(O)cc2)Oc2cc(O)cc(O)c21 (stereo not drawn)	3	1	-20	-3	-4	3
Cc1sc2nc(COC(=O)c3cccc(OC(F)F)c3)[nH]c(=O)c2c1C	0	-1	-7	-4	-3	2
COc1ccc(-c2nnc(OC)c3ccccc23)cc1	6	1	-1	0	-1	-5
CC1CCCCC1NS(=O)(=O)c1ccc2c(c1)CCC(=O)N2 (stereo not drawn)	11	.	-3	0	0	-1
SMILES	Mtb hypoxia rep	RecA splice inh	Rv3671c inh	Mtb bLac sens	FadD28 FP inh	UGM FP inh
c1nc2sc3c(c2c2nnnn12)CCCC3	10	-1	-4	-6	-1	-2
O=C(N/C(=C\c1ccc([N+](=O)[O-])cc1)C(=O)N1CCCCC1)c1ccccc1	.	2	2	-6	-1	5
CCCCCCCCCCCCCCCCn1cc[n+](CC(C)=O)c1	15	.	.	.	36*	.
N#C/C(=C\c1c(Cl)cccc1Cl)c1nn(-c2ccccc2)c(-n2cccc2)c1C#N	4	25	-5	-11	-2	1
COc1ccc(NC(=O)Nc2ccc3c(c2)C(=O)N([C@H](C)CO)C[C@H](C)[C@@H](CN(C)S(=O)(=O)c2ccc(OC)cc2)O3)cc1	3	.	3	3	9.4*	1
O=C(NCCN1CCCC1)c1ccccc1Cl	3	-5	-8	-3	-5	-1
COC(=O)C1=CC(C(=O)c2cccs2)=NN(c2ccc(OC)cc2)C1C(=O)OC (stereo not drawn)	5	15	0	6	-7	21*
CC[C@@H](C)[C@H](NC(=O)OC(C)(C)C)c1nnc(S(=O)(=O)Cc2cc(C)ccc2C)o1	2	.	-8	42	-4	1
CCN(CC)C(=O)CSc1nnc2nnc3cc(Cl)ccc3n12	.	42*	-8	97	-2	2
CC1(OC(=O)c2cnc3ccccc3n2)C(=O)C=C2C=C(C3CC3)OC=C2C1=O (stereo not drawn)	.	-11	38*	1	.	5
O=[N+]([O-])c1cc(-c2nnc(Nc3ccc(O)cc3)c3ccccc23)ccc1N1CCOCC1	.	32*	6	2	-2	-2
N#C/C(=C\c1coc2ccc(O)cc2c1=O)C(=O)Nc1nc2ccccc2s1	7	-4	-7	1	29*	-26
COc1ccc(C(=O)COC(=O)CNC(=O)c2ccc(C)s2)c(OC)c1	35*	.	0	0	-4	-1
O=c1cc(-c2ccccc2)oc2cc(O)ccc12	.	.	.	.	-1	.
Cc1ccc(S(=O)(=O)Nc2cccc3c2O[C@@H](CN(C)C(=O)Nc2ccc4c(c2)OCO4)[C@H](C)CN([C@@H](C)CO)C3=O)cc1	.	.	1	6	11*	3
Cc1[nH][nH]c(=O)c1C(c1ccc(-c2cccc(Cl)c2)o1)c1c(C)[nH][nH]c1=O	17	97*	-163	31	0	-2
CCn1c(=O)c(C(=O)Nc2ccccc2)c(O)c2ccccc21	13	1	9	12	-1	-1
CCOC(=O)C(=NC(C)(C)C)NNc1cc(Cl)ccc1Cl	-1	11	-5	82	0	1
COc1cc(C(c2c(C)[nH][nH]c2=O)c2c(C)[nH][nH]c2=O)ccc1OC(=O)c1cccc([N+](=O)[O-])c1	0	.	-7	3	-1	-2
COc1cc(/C=C2/C(=O)N(c3ccc(Br)cc3)N=C2C)cc(OC)c1OC	7	63*	.	.	1	.
O=C(N/N=C/c1cc(Cl)c(O)c(Cl)c1)c1cc2c(ccc3ccccc32)o1	.	.	29	?	39*	3
O=c1oc2c(O)c(O)cc3c(=O)oc4c(O)c(O)cc1c4c23	.	.	1	-7	14*	0
O=[N+]([O-])c1cc(-c2ccc(C=Nn3cnnc3)o2)cc([N+](=O)[O-])c1	43*	.	.	.	.	.
CC(=O)NC(Cc1ccccc1)C(=O)OCC(=O)c1ccc(Br)cc1 (stereo not drawn)	-4	4	-5	0	-1	0
COc1cc(C(=O)NCC(=O)N/N=C/c2cccc(OC(=O)c3ccco3)c2)cc(OC)c1OC	.	39*	12	-1	-4	-1

From PubChem
